Results published in PubChem BioAssay AID1159580 (chemical genetic matrix, 2015).
Among all 5,500 compounds or so, about 2,000 (36%) were called active. Not shown: some 18% with an inconclusive outcome. Cut-off read from the data, not from the text of the source: active = normalized growth mostly below about 0.91 (no sharp cut-off); inconclusive = no clear call, values can overlap the other calls; inactive = mostly above about 0.92. Some of the results follow.

Experiment: chemical genetic growth profiling, strain panel (AID 1159580);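 note: tested at 20 µM; growth read once vehicle control cultures reached saturation at 30 °C; 1 = growth at the plate median or of vehicle wells; lower values mean less growth of the strain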
Conditions: growth OD

Measured: normalized growth

S=c1nc[nH]c2nc[nH]c12
inactive: S. cerevisiae deletion strains, locus YJR075W, strain HOC1, active compounds read low 0.996 | S. cerevisiae deletion strains, locus YKL009W, strain mrt4, active compounds read low 0.987 | S. cerevisiae deletion strains, locus YKL068W, active compounds read low 0.983 | S. cerevisiae deletion strains, locus YKL085W, strain MDH1 (second series), active compounds read low 0.966 | S. cerevisiae deletion strains, locus YKL085W, strain MDH1, active compounds read low 0.966 | S. cerevisiae deletion strains, locus YKL160W, strain elf1, active compounds read low 1.04 | S. cerevisiae deletion strains, locus YKR001C, strain vps1, active compounds read low 0.99 | S. cerevisiae deletion strains, locus YKR026C, strain gcn3, active compounds read low 1.01 | S. cerevisiae deletion strains, locus YKR091W, strain srl3, active compounds read low 0.996 | S. cerevisiae deletion strains, locus YLL001W, strain dnm1, active compounds read low 1.01 | S. cerevisiae deletion strains, locus YLL026W, active compounds read low 1.01 | S. cerevisiae deletion strains, locus YLL041C, strain sdh2, active compounds read low 0.989 | S. cerevisiae deletion strains, locus YLR027C, strain aat2, active compounds read low 1.02 | S. cerevisiae deletion strains, locus YLR039C, strain RIC1, active compounds read low 1 | S. cerevisiae deletion strains, locus YLR058C, strain SHM2, active compounds read low 0.982 | S. cerevisiae deletion strains, locus YLR102C, strain apc9, active compounds read low 0.978 | S. cerevisiae deletion strains, locus YLR113W, strain HOG1, active compounds read low 1 | S. cerevisiae deletion strains, locus YLR221C, strain rsa3, active compounds read low 1.01 | S. cerevisiae deletion strains, locus YLR258W, strain gsy2, active compounds read low 1.01 | S. cerevisiae deletion strains, locus YLR262C, strain YPT6 (second series), active compounds read low 1.03 | S. cerevisiae deletion strains, locus YLR262C, strain YPT6, active compounds read low 0.959 | S. cerevisiae deletion strains, locus YLR268W, strain sec22, active compounds read low 1 | S. cerevisiae deletion strains, locus YLR320W, strain mms22, active compounds read low 1.02 | S. cerevisiae deletion strains, locus YLR330W, strain CHS5, active compounds read low 0.992 | S. cerevisiae deletion strains, locus YLR342W, strain FKS1 (second series), active compounds read low 1 | S. cerevisiae deletion strains, locus YLR342W, strain FKS1, active compounds read low 1.02 | S. cerevisiae deletion strains, locus YLR357W, strain rsc2, active compounds read low 1.08 | S. cerevisiae deletion strains, locus YLR370C, strain arc18, active compounds read low 1.01 | S. cerevisiae deletion strains, locus YLR371W, strain rom2, active compounds read low 0.988 | S. cerevisiae deletion strains, locus YLR384C, strain iki3, active compounds read low 1 | S. cerevisiae deletion strains, locus YLR418C, strain cdc73, active compounds read low 1.01 | S. cerevisiae deletion strains, locus YML016C, strain PPZ1, active compounds read low 1 | S. cerevisiae deletion strains, locus YML032C, strain rad52, active compounds read low 1 | S. cerevisiae deletion strains, locus YML120C, strain ndi1, active compounds read low 0.986 | S. cerevisiae deletion strains, locus YML124C, strain tub3, active compounds read low 0.989 | S. cerevisiae deletion strains, locus YMR058W, strain fet3, active compounds read low 0.988 | S. cerevisiae deletion strains, locus YMR078C, strain ctf18, active compounds read low 0.973 | S. cerevisiae deletion strains, locus YMR125W, strain sto1, active compounds read low 1.07 | S. cerevisiae deletion strains, locus YMR129W, active compounds read low 1.01 | S. cerevisiae deletion strains, locus YMR205C, strain PFK2, active compounds read low 1.01 | S. cerevisiae deletion strains, locus YMR223W, strain ubp8, active compounds read low 0.949 | S. cerevisiae deletion strains, locus YMR231W, strain pep5, active compounds read low 1.02 | S. cerevisiae deletion strains, locus YMR263W, strain SAP30, active compounds read low 0.999 | S. cerevisiae deletion strains, locus YMR307W, strain GAS1, active compounds read low 1.08 | S. cerevisiae deletion strains, locus YNL067W, strain RPL9B, active compounds read low 0.996 | S. cerevisiae deletion strains, locus YNL071W, strain lat1, active compounds read low 1 | S. cerevisiae deletion strains, locus YNL183C, strain NPR1, active compounds read low 0.966 | S. cerevisiae deletion strains, locus YNL209W, strain ssb2, active compounds read low 1.03 | S. cerevisiae deletion strains, locus YNL233W, strain BNI4, active compounds read low 1 | S. cerevisiae deletion strains, locus YNL248C, strain rpa49, active compounds read low 1.05 | S. cerevisiae deletion strains, locus YNL250W, strain rad50, active compounds read low 0.974 | S. cerevisiae deletion strains, locus YNL271C, strain bni1, active compounds read low 0.979 | S. cerevisiae deletion strains, locus YNL298W, strain CLA4, active compounds read low 0.989 | S. cerevisiae deletion strains, locus YNL307C, strain MCK1, active compounds read low 0.988 | S. cerevisiae deletion strains, locus YNL322C, strain KRE1 (second series), active compounds read low 1.02 | S. cerevisiae deletion strains, locus YNL322C, strain KRE1, active compounds read low 0.994 | S. cerevisiae deletion strains, locus YNR049C, strain mso1, active compounds read low 1 | S. cerevisiae deletion strains, locus YNR052C, strain pop2, active compounds read low 0.979 | S. cerevisiae deletion strains, locus YOL006C, strain TOP1, active compounds read low 1.01 | S. cerevisiae deletion strains, locus YOL012C, strain htz1 0.693 | S. cerevisiae deletion strains, locus YOL147C, strain pex11, active compounds read low 0.982 | S. cerevisiae deletion strains, locus YOR001W, strain rrp6, active compounds read low 1 | S. cerevisiae deletion strains, locus YOR061W, strain CKA2, active compounds read low 0.993 | S. cerevisiae deletion strains, locus YOR069W, strain VPS5, active compounds read low 0.998 | S. cerevisiae deletion strains, locus YOR070C, strain gyp1, active compounds read low 1.01 | S. cerevisiae deletion strains, locus YOR080W, strain dia2, active compounds read low 1 | S. cerevisiae deletion strains, locus YOR083W, strain WHI5, active compounds read low 0.983 | S. cerevisiae deletion strains, locus YOR106W, strain vam3, active compounds read low 1.03 | S. cerevisiae deletion strains, locus YOR136W, strain idh2, active compounds read low 0.99 | S. cerevisiae deletion strains, locus YOR144C, strain elg1, active compounds read low 1 | S. cerevisiae deletion strains, locus YOR184W, strain ser1, active compounds read low 0.996 | S. cerevisiae deletion strains, locus YOR231W, strain MKK1, active compounds read low 1 | S. cerevisiae deletion strains, locus YOR265W, strain rbl2, active compounds read low 1.01 | S. cerevisiae deletion strains, locus YOR270C, strain vph1, active compounds read low 1.09 | S. cerevisiae deletion strains, locus YOR290C, strain snf2, active compounds read low 1.04 | S. cerevisiae deletion strains, locus YOR316C, strain cot1, active compounds read low 0.982 | S. cerevisiae deletion strains, locus YPL051W, strain arl3, active compounds read low 1.01 | S. cerevisiae deletion strains, locus YPL055C, strain LGE1, active compounds read low 0.992 | S. cerevisiae deletion strains, locus YPL078C, strain atp4, active compounds read low 0.997 | S. cerevisiae deletion strains, locus YPL106C, strain sse1, active compounds read low 1.01 | S. cerevisiae deletion strains, locus YPL240C, strain hsp82, active compounds read low 1.01 | S. cerevisiae deletion strains, locus YPL241C, strain CIN2, active compounds read low 0.994 | S. cerevisiae deletion strains, locus YPL256C, strain CLN2, active compounds read low 1.04 | S. cerevisiae deletion strains, locus YPR119W, strain clb2, active compounds read low 0.977 | S. cerevisiae deletion strains, locus YPR141C, strain kar3, active compounds read low 0.98 | S. cerevisiae deletion strains, locus YPR163C, strain tif3, active compounds read low 0.974 | S. cerevisiae deletion strains, locus YPR167C, strain met16, active compounds read low 0.988 | S. cerevisiae deletion strains, strain wtn01, active compounds read low 0.978 | S. cerevisiae strains, strain wild type, active compounds read low 1
